Laboratory results published in ChEMBL document CHEMBL1157539, “Thousands of chemical starting points for antimalarial lead identification” (Nature, 2010).
Values joined by “and” are separate entries in the source; they are usually repeats but may differ in a detail not shown here. Equal values may be shown once.

Assays:
Assay type in all cases: functional
[1] = tested on: Plasmodium falciparum; assay: GSK_TCMDC: Inhibition of Plasmodium falciparum 3D7 in whole red blood cells, using parasite LDH activity as an index of growth. Test compounds present at 2uM
[2] = tested on: Plasmodium falciparum; assay: GSK_TCMDC: Inhibition of Plasmodium falciparum Dd2 in whole red blood cells, using parasite LDH activity as an index of growth. Test compounds present at 2uM
[3] = tested on: HepG2; assay: GSK_TCMDC: Percent inhibition of human HepG2 cell line. Test compounds present at 10uM.

| SMILES | Inhibition [1] [%] | Inhibition [2] | Inhibition [3] |
| --- | --- | --- | --- |
| Cc1nc(-c2ccc(-c3ccc(C(=O)Nc4ccc5c(c4)C4(CCNCC4)CO5)cc3)c(C)c2)no1.Cl | 90 | 15% | 37% |
| C[C@H](Cc1ccc(OCCCCCCOc2ccccc2)cc1)NC[C@@H](O)c1cc(Br)no1.Cl | 94 | 70% | 21% |
| O=C(NC1CCC(CN2CCC(c3c[nH]c4ccccc34)CC2)CC1)c1cn(Cc2ccccc2)c2ccccc12 (stereo not given) | 91 | 48% | 84% |
| Cc1ccc(C2(O)CC3CCC(C2)N3C)cc1 (stereo not given) | 92 | 16% | 0% |
| Cc1cccc(N2CCN(Cc3cc(Cl)ccc3O)CC2)c1C.O=C(O)C(=O)O | 96 | 96% | 0% |
| Br.COC(=O)C(C)(C)c1ccc(CC(C)NCC(O)c2cccc(C(F)(F)F)c2)cc1 (stereo not given) | 99 | 98% | 6% |
| Cc1c(C(=O)N[C@@H](C)c2ccccc2)c2cc(O)c(Br)cc2n1C1CCCCC1 | 98 | 95% | 4% |
| Cc1ccc(/C=C/C(=O)NC2CCC(CN3CCC(c4c[nH]c5ccccc45)CC3)CC2)cc1 (stereo not given) | 100 | 66% and 69% | 32% and 41% |
| O=C(CCc1ccco1)NC1CCN(CC2(c3ccc(Cl)cc3)CCC2)CC1 | 99 | 67% | 0% |
| CS(=O)(=O)Nc1ccc2[nH]cc(C3CC4CCC(C3)N4CC3CCC(NC(=O)/C=C/c4ccc(Cl)c(Cl)c4)CC3)c2c1 (stereo not given) | 100 | 50% | 3% |
